Data from PubChem BioAssay (NCATS).
Inconclusive results are not listed. Active and inactive are the calls of the source. Unless noted, calls follow the shape of the dose curve; as a rule, active = well fitted curve in the direction sought with a large enough effect; inconclusive = small, poorly fitted or top-dose-only effect, or another doubt; inactive = no such curve, though single readings can be large; an effect the other way counts as inactive or inconclusive.

Tests used:
[1] = system: Zika virus NS2B-NS3 protease (linked construct); experiment: Primary screen NINDS Rhodamine qHTS for Zika virus inhibitors (AID 1347160)
In short: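 Kinetic fluorescence (Ex 480 nm, Em 540 nm) over 15 min with 1.5 microM Rhodamine110 peptide and 25 nM linked protease.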

[2] = OV-KATE Cancer Cell Toxicity qHTS against the NCATS CANVASS Library (AID 1347345)
In short: (§1)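 ATP content after 72 h treatment, detected by CellTiter-Glo luminescence (15min room-temperature development), reflects cell viability. Wells contained 1000 cells and received compounds at 11 concentrations.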

[3] = HPAF-II Cancer Cell Toxicity qHTS against the NCATS CANVASS Library (AID 1347346)
In short: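 HPAF-II cells at 1000 cells/well were treated with an 11-point concentration series for 72 hours at 37 degrees C. Viability read by CellTiter-Glo luminescence.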

[4] = OV-SAHO Cancer Cell Toxicity qHTS against the NCATS CANVASS Library (AID 1347348)
In short: as §1

[5] = Panc-1005 Cancer Cell Toxicity qHTS against the NCATS CANVASS Library (AID 1347349)
In short: as §1

[6] = SW1088 Cancer Cell Toxicity qHTS against the NCATS CANVASS Library (AID 1347350)
In short: as §1

[7] = COV-362 Cancer Cell Toxicity qHTS against the NCATS CANVASS Library (AID 1347352)
In short: (§2)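 Cells at 1000/well were given compound 4 h after plating in an 11-point series. Viability was read by CellTiter-Glo luminescence after 72 h at 37 degrees C.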

[8] = A2780 Cisplatin Sensitive Ovarian Cancer Cell Toxicity qHTS against the NCATS CANVASS Library (AID 1347353)
In short: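 A2780 cells, 750/well, settled 4 h at 37 °C, then treated with an 11-point compound series for 72 h. Viability was read as ATPLite luminescence after 10 min at room temperature, with bortezomib as control.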

[9] = UWB1.289-WTBRCA1 Cancer Cell Toxicity qHTS against the NCATS CANVASS Library (AID 1347354)
In short: as §2

[10] = HPAF-II 24hr Apoptosis Induction qHTS against the NCATS CANVASS Library (AID 1347356)
In short: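 HPAF-II cells (500/well) exposed to compounds in 11-point series for 24 h at 37 degrees C; caspase-3/7 activity read by Caspase-Glo luminescence after 15 min at room temperature. Doxorubicin titration as control.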

[11] = HEK293 18hr Apoptosis Induction qHTS against the NCATS CANVASS Library (AID 1347357)
In short: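 Natural products applied to HEK293 for 18 hr; Caspase-Glo 3/7 readout.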

[12] = HEK293 24hr Apoptosis Induction qHTS against the NCATS CANVASS Library (AID 1347359)
In short: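 Caspase-3/7 activation measured as luminescence from the DEVD-based Caspase-Glo reagent, 15 min at room temperature, following 24-hour compound treatment of HEK293 cells.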

[13] = system: NAD(P)H diaphorase (Clostridium kluyveri); experiment: Diaphorse counterscreen qHTS: Assay Interference Panel against the NCATS CANVASS Library (AID 1347362)
In short: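 Counterscreen for coupling-enzyme interference: resorufin fluorescence from resazurin/NADH turnover, read after 5 min at room temperature. Compounds were tested over an 11-point series after 15 min dark preincubation with diaphorase in PBS-Tween.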

[14] = target: Luciferin 4-monooxygenase (Photinus pyralis) (UniProt P08659); experiment: Firefly luciferase counterscreen qHTS: Assay Interference Panel against the NCATS CANVASS Library (AID 1347363)
Luciferin 4-monooxygenase (Photinus pyralis), sequence (P08659 whole entry, looked up): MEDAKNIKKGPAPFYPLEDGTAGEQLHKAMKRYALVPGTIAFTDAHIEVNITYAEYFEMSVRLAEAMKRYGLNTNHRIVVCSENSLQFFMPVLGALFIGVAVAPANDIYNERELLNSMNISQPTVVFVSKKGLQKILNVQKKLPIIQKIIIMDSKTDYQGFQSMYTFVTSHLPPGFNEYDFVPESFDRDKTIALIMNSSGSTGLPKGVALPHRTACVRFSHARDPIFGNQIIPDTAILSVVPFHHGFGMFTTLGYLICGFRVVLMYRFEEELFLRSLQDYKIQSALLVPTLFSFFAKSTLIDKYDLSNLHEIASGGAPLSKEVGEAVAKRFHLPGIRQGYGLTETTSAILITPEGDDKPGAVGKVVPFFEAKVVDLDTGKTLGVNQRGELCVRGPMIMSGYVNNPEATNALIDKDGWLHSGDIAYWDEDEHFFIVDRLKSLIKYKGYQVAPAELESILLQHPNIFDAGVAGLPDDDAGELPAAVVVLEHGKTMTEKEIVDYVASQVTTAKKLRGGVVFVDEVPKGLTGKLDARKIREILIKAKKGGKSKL
In short: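 Luminescence inhibition readout: compounds (11-point qHTS) sat 15 min at room temperature with substrate mix (0.013 mM luciferin and ATP), then firefly luciferase was added and signal read 5 min later.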

[15] = SDT Cancer Cell Toxicity qHTS against the NCATS CANVASS Library (AID 1347365)
In short: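 SDT dog glioma cells (500/well) exposed to an 11-point compound series for 72 hr at 37C, 5% CO2. Cytotoxicity read as ATP content by CellTiterGlo luminescence; bortezomib titration as control.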

[16] = KB-3-1 Cancer Cell Toxicity qHTS against the NCATS CANVASS Library (AID 1347366)
In short: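 Cytotoxicity toward KB-3-1 cells (500/well, DMEM + 10% FBS) was scored by CellTiter-Glo luminescence following 72 hr exposure at 37C, with bortezomib titrated as control.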

[17] = G06 Cancer Cell Toxicity qHTS against the NCATS CANVASS Library (AID 1347368)
In short: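 G06 dog glioma cells, 500 per well, exposed 72 hr at 37C, 5% CO2 to compounds in an 11-point series. Cytotoxicity read as ATP content by CellTiterGlo luminescence.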

[18] = MCF7 Cancer Cell Toxicity qHTS against the NCATS CANVASS Library (AID 1347369)
In short: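 This 72 hr qHTS scored MCF7 viability by CellTiterGlo luminescence, with 500 cells/well; bortezomib titration ran as control.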

[19] = qHTS for ATAD5 Antagonist screened against the NCATS CANVASS Library (AID 1347370)
In short: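 HEK293T cells with stably integrated ATAD5-luciferase reporter, 2000/well, 5 h attachment; compounds plus 10 µM 5-fluorouridine, 16 h at 37 °C. Luciferase luminescence read, with CellTiter-Fluor viability read first.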

[20] = J3T Cancer Cell Toxicity qHTS against the NCATS CANVASS Library (AID 1347371)
In short: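 J3T dog glioma cells, 500 per well, treated 72 h at 37C with compounds (11-point qHTS); viability from ATP content by CellTiterGlo luminescence; bortezomib titration as control.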

[21] = target: Nuclear receptor subfamily 1 group I member 3 (Homo sapiens) (UniProt Q14994); experiment: qHTS for Constitutive Androstane Receptor (CAR) Antagonist screened against the NCATS CANVASS Library (AID 1347372)
Nuclear receptor subfamily 1 group I member 3 (Homo sapiens), sequence (Q14994 whole entry, looked up): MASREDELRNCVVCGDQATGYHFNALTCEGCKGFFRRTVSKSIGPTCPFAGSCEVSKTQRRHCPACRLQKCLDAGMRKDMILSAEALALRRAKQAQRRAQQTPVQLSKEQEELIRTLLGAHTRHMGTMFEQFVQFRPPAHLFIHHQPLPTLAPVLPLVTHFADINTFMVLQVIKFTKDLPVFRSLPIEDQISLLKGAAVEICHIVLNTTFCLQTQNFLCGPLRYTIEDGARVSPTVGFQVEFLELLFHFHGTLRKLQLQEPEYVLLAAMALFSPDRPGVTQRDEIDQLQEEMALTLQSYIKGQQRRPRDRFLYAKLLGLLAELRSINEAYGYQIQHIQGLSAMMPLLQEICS
In short: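 HepG2-CYP2B6-hCAR double-stable cells plated, 4hr attach; cpd pin-transferred; CITCO 50 nM final; 24hr 37C/5% CO2; CellTiter-Fluor 1hr (fluorescence), then ONE-Glo luminescence.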

[22] = target: Nuclear receptor subfamily 1 group I member 3 (Homo sapiens) (UniProt Q14994); experiment: qHTS for Constitutive Androstane Receptor (CAR) Agonist screened against the NCATS CANVASS Library (AID 1347373)
In short: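 HepG2 cells stably carrying hCAR and a CYP2B6-2.2kb luciferase reporter, treated 24hr at 37C with compounds plus 1.5uM PK11195; activation by ONE-Glo luminescence, viability by CellTiter-Fluor.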

[23] = qHTS for Hypoxia signaling pathway (HIF-1) antagonists against the NCATS CANVASS Library (AID 1347374)
In short: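 HRE-bla ME-180 cells in medium with 0.5% dialyzed FBS received compounds (11-point series) plus CoCl2 (60 uM addition stock) for 17 hrs at 37C. Beta-lactamase activity read with CCF4 (405 nm ex, 460/530 nm em); CellTiter-Glo viability measured in same wells.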

[24] = qHTS for Inflammasome Signaling Inhibitors: IL-1-beta AlphaLISA screen against the NCATS CANVASS Library (AID 1347379)
In short: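 THP-1 cells pretreated 1 hr with compound (up to 57.5 uM final), then stimulated with LPS (250 ng/mL final) and ATP (1.25 mM final). Secreted IL-1B measured by AlphaLISA after 16 hr; glyburide as positive control.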

[25] = Inflammasome Signaling qHTS Counterscreen: IL-1-beta AlphaLISA counterscreen against the NCATS CANVASS Library (AID 1347381)
In short: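 Cell-free interference check: compounds added to medium spiked with 4 pg purified IL-1β. Anti-IL-1β acceptor beads (6 ug/mL) with 0.6 nM biotinylated antibody added for 1 h at RT, then streptavidin donor beads (24 ug/mL) for 30 min in the dark. AlphaLISA read at 680/615 nm.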

[26] = Cytotoxicity qHTS for assessment of Hepg2 cells membrane integrity screened against the NCATS CANVASS Library (AID 1347387)
In short: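 HepG2 cells (2000/well) attached overnight, then exposed 5 hr at 37C to compounds in an 11-point series (0.59 nM - 46 uM final). LDH release from damaged membranes read fluorometrically (CytoTox-ONE; 560/590 nm) after 10 min at room temperature.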

[27] = qHTS for Activators of p53 Stress Response Pathway screened against the NCATS CANVASS Library (AID 1347388)
In short: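 Beta-lactamase reporter driven by p53 response elements in HCT-116 cells, read as the 460 nm/530 nm emission ratio after CCF4 loading, following 16 h of exposure to an 11-point series. Cell viability was measured in the same wells by CellTiter-Glo luminescence.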

[28] = qHTS assay for small molecule disruptors of mitochondrial membrane potential screened against the NCATS CANVASS Library (AID 1347389)
In short: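 HepG2 cells (2,000/well) plated overnight, then exposed to compounds in 11-point qHTS series for 1 h at 37C before 30 min Mito-MPS dye; depolarization read as fall in red aggregate (590 nm) to green monomer (535 nm) fluorescence.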

[29] = qHTS for activators of Nrf2/ARE signaling pathway screened against the NCATS CANVASS Library (AID 1347391)
In short: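 ARE-bla HepG2 beta-lactamase reporter cells exposed to compounds for 16 h at 37C; CCF4 substrate 2 h, fluorescence at ex 405 nm, em 460/530 nm. Viability by CellTiter-Glo luminescence.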

[30] = qHTS for activators of dead-cell proteases activity screened against the NCATS CANVASS Library (AID 1347392)
In short: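 Compounds are pin-transferred onto attached HepG2 cells, giving 11 final concentrations. After 5 h at 37C, AAF-aminoluciferin reagent is added and luminescence is recorded at room temperature.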

[31] = Vero-766 cells viability qHTS against the NCATS CANVASS Library: Counterscreen for Zika virus inhibition assay (AID 1347394)
In short: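 Counterscreen for toxicity: Vero 766 cells exposed 72 h to an 11-point compound series, viability by CellTiter-Glo.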

[32] = qHTS for inhibitors of Wild type Zika virus screened against the NCATS CANVASS Library (AID 1347396)
In short: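 Protection against wild-type Zika cytopathic effect is measured in African green monkey Vero 766 cells exposed to an 11-point compound series. Surviving cells are quantified by CellTiter Glo luminescence after 72 h.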

[33] = qHTS for inhibitors of Rabies Virus screened against the NCATS CANVASS Library (AID 1347402; calls by dose curve)

Measured: Potency

CCCC[C@@H]1CC[C@H]2CCCC(CCC)N12 (stereo partly drawn)
active: [1] 49.3 µM
inactive: all other assays above
